Holding throughout (settings): concentration: 1 μM, replicates: in singlicate; n = 1
In assay [1] the test system is T1, RSK1(Kin.Dom.2-C-terminal).
T1 construct: gene RPS6KA1

For assay [2], the system named is T2, RSK2(Kin.Dom.1-N-terminal).
T2 construct: gene RPS6KA3

For assay [3], the system named is T3, RSK2(Kin.Dom.2-C-terminal).
T3 construct: gene RPS6KA3

The test system of assay [4] is T4, RSK3(Kin.Dom.1-N-terminal).
T4 construct: gene RPS6KA2

Assay [5] has as its system T5, RSK3(Kin.Dom.2-C-terminal).
T5 construct: gene RPS6KA2

Assay [6] has as its system T6, RSK4(Kin.Dom.1-N-terminal).
T6 construct: gene RPS6KA6

Assay [7] has as its system T7, RSK4(Kin.Dom.2-C-terminal).
T7 construct: gene RPS6KA6

Assay [8] relates to S6K1.
For assay [9], the system named is SBK1.
Assay [10] concerns SGK2.
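Note: KINOMEscan kinase panel screen.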

With `Nc1cccc(-c2ccc3c(N)n[nH]c3c2)n1` [GSK2192730], the “%Inh” value came to 21% in assay [1]; 3% in assay [2]; 0% in [3]; 6% in [4]; 19% in assay [5]; 0% in assay [6]. Moreover, the “%Inh” value in assay [7] turned out to be 17%; in assay [8] it was 7%; in assay [9] it was 2%; in assay [10], 6%.
In the case of `COc1ccc(CSc2nnc(-c3ccc4nccn4c3)o2)cc1C(F)(F)F`, the “%Inh” value turned out to be 44% in assay [1]; 12% in [2]; 10% in assay [3]; 8% in assay [4]; 6% in assay [5]; 30% in assay [6]. The “%Inh” value was found to be 0% in assay [7], 0% in [8], 0% in [9] and 4% in assay [10].
Take `COc1cccc(NC(=O)Nc2ccc(C)c(-c3ccc(C(=O)Nc4ccncc4)cc3)c2)c1` [GSK1398474]: the “%Inh” value in assay [1] came to 0%; in assay [2], 0%; in assay [3], 0%; in assay [4], 7%; in assay [5], 19%; in assay [6] it was 0%. Besides, the “%Inh” value in assay [7] was 22%; in assay [8], 18%; in assay [9] it was 8%; in assay [10] it was 0%.
Take `Fc1ccc(-c2nc3n(c2-c2ccncc2)CCS3)cc1` [GI98581]: the “%Inh” value in assay [1] is given as 22%; in [2] it was 1%; in assay [3], 7%; in [4] it was 18%; in assay [5] it was 11%; in [6] it was 0%. Moreover, the “%Inh” value in assay [7] came to 88%; in assay [8], 33%; in assay [9], 21%; in [10] it was 6%.
In the case of `c1ccc(-c2ccnc3[nH]ccc23)cc1` [SB-693578], the “%Inh” value in [1] was found to be 0%; in [2] it was 30%; in [3] it was 27%; in [4], 0%; in [5], 0%; in [6], 29%. For the same compound, the “%Inh” value is 17% in assay [7], 26% in assay [8], 17% in assay [9] and 4% in assay [10].

Values taken from PMC5540273 (PLoS ONE, 2017).
